In PubChem BioAssay (Tox21):
Active and inactive are the calls of the source. The call rests on the fitted dose curve; in most records, active means well fitted cell-killing curve with a large enough effect in the repeat runs; inconclusive means weak or mixed curves, or effect the other way; inactive means flat fitted curve, though single readings scatter.

test: qHTS assay to identify small molecule HDAC inhibitors - cell viability counter screen (AID 1259365); details: HCT-116 viability, CellTiter-Glo ATP luminescence, 2 h; series mostly up to 92.4 µM; further: nearly all actives have a fitted effect of over 50% in size
From the text: U.S. Tox21 Program National Center for Advancing Translational Sciences [NCATS] NIH Chemical Genomics Center [NCGC] U.S. Environmental Protection Agency [EPA] National Institutes of Environmental Health Sciences [NIEHS] National Toxicology Program [NTP] U.S. Food and Drug Administration [FDA] Tox21 Assay Overview: Histone deacetylases (HDACs) are a group of epigenetic enzymes that regulate gene expression by histone deacetylation. HDACs are capable of introducing epigenetic modifications and such aberrations contribute to the onset and progression of several human diseases, thus making HDACs a popular therapeutic target. For identifying endogenous class I/II HDAC inhibitors a homogenous, luminogenic HDAC I/II cell based assay was used to measure the relative activity of class I and II HDACs from cells. Wild type HCT-116 cells were used to screen Tox21 compound libraries for identifying class I/II HDAC inhibitors.
Tox21 Assay Protocol Summary: HCT-116 cells were dispensed at 1,500 per well in 5uL of culture medium into white solid bottom 1536-well plates (Greiner Bio-One, Monroe, NC) using a Multidrop Combi (Thermo Scientific, Waltham, MA) dispenser. The assay plates were incubated at 37 C and 5% CO2 for an overnight, and then 23nL of compounds dissolved in DMSO and positive control were transferred using a Pintool station (Wako, San Diego, CA). The assay plates were incubated at 37C and 5% CO2 for 2hr. After compound treatment, 4uL of CellTiter-Glo reagent (Promega Corporation, Madison, WI) was added to each well of the assay plates using Flying Reagent Dispenser (FRD, Aurora Discovery, San Diego, CA) and incubated the assay plates at room temperature for 30min. The luminescence signal was quantified using a ViewLux plate reader (Perkin Elmer, Shelton, CT).

SMILES	outcome
O=P(O)(O)OCC(O)CO (stereo not given)	inactive
Cc1ccc(C(=O)C(=O)O)cc1C	inactive
CCC(O)C(C)(C)C (stereo not given)	inactive
c1ccccc1	inactive
CCOC(=O)CC(CC(=O)OCC)(OC(C)=O)C(=O)OCC	inactive
CCCCC(CC)CNC(=O)CC(C)OC(=O)CCC(=O)O (stereo not given)	inactive
C[C@@H]1C[C@H]2[C@@H]3C[C@H](F)C4=CC(=O)C=C[C@]4(C)[C@@]3(F)[C@@H](O)C[C@]2(C)[C@@]1(O)C(=O)CO	inactive
COc1ccc(/C=N/NC(=O)c2ccncc2)cc1OC	inactive
CCCCC[Si](OCC)(OCC)OCC	inactive
CC(=O)Nc1ncc([N+](=O)[O-])s1	inactive
C=CC(C)(O)CC/C=C(\C)CC (stereo not given)	inactive
CC(=O)OCCCc1ccccc1	inactive
NC(=O)C1(N2CCCCC2)CCN(CCCC(=O)c2ccc(F)cc2)CC1	inactive
CCc1nccnc1C	inactive
Cc1ccccc1C	inactive
CC(=O)Nc1ccc(C)cc1	inactive
CC1=NN(c2ccc(S(=O)(=O)O)cc2)C(=O)C1N=Nc1ccccc1 (stereo not given)	inactive
O=S(=O)(O)SSS(=O)(=O)O	inactive
Cc1cccc(NC(=S)N(C)C)c1	inactive
Nc1ccc(S(=O)(=O)Nc2ccccn2)cc1	inactive

SMILES	outcome
CC(=O)OC[C@H]1O[C@@H](OC(C)=O)[C@H](OC(C)=O)[C@@H]1OC(C)=O	inactive
CCCCCC(=O)OCC	inactive
C=C[C@@H](C)CCC=C(C)C	inactive
CCCCC(CC)COC(=O)c1ccccc1 (stereo not given)	inactive
CO[Si](CCCS)(OC)OC	inactive
C=CCOc1cc(Cl)ccc1C(=O)NCCN(CC)CC	inactive
O=C(/C=C/c1ccccc1)NCCO	inactive
COCCOCCOCCOC	inactive
CC(C)(c1ccc(Oc2ccc3c(c2)C(=O)OC3=O)cc1)c1ccc(Oc2ccc3c(c2)C(=O)OC3=O)cc1	inactive
CC(C)(C)c1ccc(C=O)cc1	inactive
Nc1cc(C(=O)O)ccc1Cl	inactive
O=S(=O)(O)CCO	inactive
CC1(N)CCC(C(C)(C)N)CC1 (stereo not given)	inactive
OC(CCN1CCCCC1)(c1ccccc1)c1ccccc1	inactive
CCN(CCO)c1cccc(C)c1	inactive
C[N+](C)(C)CC(O)CCl (stereo not given)	inactive
CCC1Nc2cc(Cl)c(S(N)(=O)=O)cc2S(=O)(=O)N1 (stereo not given)	inactive
Cc1nc2ccccc2c(=O)o1	inactive
CCN1CN(CC)CN(CC)C1	inactive
NS(=O)(=O)c1cc2c(cc1Cl)NC(CC1CCCC1)NS2(=O)=O (stereo not given)	inactive
